Measured values taken from PubChem BioAssay (NCATS).
Results filed as inconclusive are left out. Values without a mark were called inactive. Calls of active or inactive are those of the source. The call rests on the fitted dose curve; in most records, active means well fitted cell-killing curve with a large enough effect; inconclusive means small, poorly fitted or top-dose-only effect, or effect the other way; inactive means flat fitted curve, though single readings scatter.
On the % scale 0 is the no-effect control and ±100 the full control effect; potency means the concentration at half of the fitted maximal effect.

What follows are molecules tested on Tov112D (assay: Primary qHTS to identify gynecologic anti-cancer compounds using libraries of approved drugs and bioactive compounds (AID 1345084; further: nearly all actives have a fitted effect of over 55% in size)). Settings: Gynecologic cancer cell panel viability, ATPlite luminescence, 48 h; series mostly up to 57.5 µM; activity change, negative = cytotoxicity: at the top concentration.
Procedure, shortened: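 Luminescence from the ATPlite ATP-monitoring reagent indicates viable cell number; lower signal means cytotoxicity. Cells received compound 16 h after seeding and were exposed for 48 h across five concentrations.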
In the case of CCCCC1CCN(CCCN2C(=O)CCc3ccccc32)CC1, the “activity change, negative = cytotoxicity” value is reported as -19.5%.
With Clc1cccc(COc2cncc(N3CCNCC3)n2)c1 the “activity change, negative = cytotoxicity” value was 6.41%.
For O=C(NCC1CCN(Cc2cccc(Cl)c2)CC1)[C@@H]1CCCN(c2ncnc3c2nc2n3CCCC2)C1, the “activity change, negative = cytotoxicity” value was 0.923%.
In the case of CC[C@@H](Nc1c(Nc2cccc(C(=O)N(C)C)c2O)c(=O)c1=O)c1cc(C(C)C)co1, the “activity change, negative = cytotoxicity” value is reported as 6.22%.
With COc1c(CCC(=O)O)cccc1O[C@@H]1O[C@H](CO)[C@@H](O)[C@H](O)[C@H]1O the “activity change, negative = cytotoxicity” value was 2.98% [at 38.5 µM].
For COC(=O)c1ccc2c(c1)nc(NC(=O)c1ccccc1)n2CCCc1ccccc1, the “activity change, negative = cytotoxicity” value was -4.29%.
For Cc1nc(-c2cn3c(n2)-c2ccc(-c4cnn(C(C)(C)C(N)=O)c4)cc2OCC3)n(C(C)C)n1, the “activity change, negative = cytotoxicity” value was -21%.
For CC(C)C(C)C(O)C1CC23CC(=O)C4(O)C(=C2CCC3C1C)C=CC1(O)CC(O)CCC14C (centres undefined), the “activity change, negative = cytotoxicity” value was -4.71% [at 25.3 µM].
With C=C1CCC[C@]2(C)CC/C(=C(/CO)C(=O)OC)C[C@@H]12 the “activity change, negative = cytotoxicity” value was 3.59%.
With O=S(=O)(NCc1ccccn1)c1ccc(Br)c2ccccc12 the “activity change, negative = cytotoxicity” value was 5.81%.
In the case of CCC(C)C(=O)OC12C(OC(C)=O)C(C)C3(O)C(C=C(CO)CC4(O)C(=O)C(C)=CC43)C1C2(C)C (centres undefined), the “activity change, negative = cytotoxicity” value is reported as 9.8% [at 25.3 µM].
In the case of CO[C@@H]1[C@H](O)CCC2(CO2)[C@H]1[C@@]1(C)O[C@@H]1CC=C(C)C (some centres undefined), the “activity change, negative = cytotoxicity” value is reported as -2.75%.
In the case of COc1ccc(-c2cnc3c(-c4cccc5ncccc45)cnn3c2)cc1, the “activity change, negative = cytotoxicity” value is reported as 15.6%.
In the case of CC(C)(O)c1ccn2c(-c3ccc(F)c(-c4ccc(F)cc4C#N)c3)cnc2c1F, the “activity change, negative = cytotoxicity” value is reported as 0.0618%.
In the case of O=C(N[C@H](Cc1cscn1)C(=O)N[C@@H](CC1CCCCC1)[C@@H](O)[C@@H](O)C1CC1)c1nc2ccccc2[nH]1, the “activity change, negative = cytotoxicity” value is reported as -2.39%.
CC(=O)C1=C(O)C=C2Oc3c(C(C)=O)c(O)c(C)c(O)c3[C@]2(C)C1=O was tested, and the “activity change, negative = cytotoxicity” value was 1.36%.
For CC[C@H]1OC(=O)[C@H](C)[C@@H](O[C@H]2C[C@@](C)(OC)[C@@H](O)[C@H](C)O2)[C@H](C)[C@@H](O[C@H]2O[C@H](C)C[C@H](N(C)C)[C@H]2O)[C@](C)(O)C[C@@H](C)C(=O)[C@H](C)[C@@H](O)[C@]1(C)O, the “activity change, negative = cytotoxicity” value was -2% [at 25.3 µM].
Cc1cc(C)cc(-c2cnc3cc(Cl)c(-c4cccc(O)c4)cc3c2OCCCN)c1 was tested, and the “activity change, negative = cytotoxicity” value was 0.909%.
In the case of O=C(c1ccc(Cl)cc1)N1CCN(c2ccnc3cc(Cl)ccc23)CC1, the “activity change, negative = cytotoxicity” value is reported as -1.69%.
For C/C=C(\C)C(=O)O[C@H]1C[C@](C)(O)[C@H]2CC=C(C)[C@H]2[C@@H]2OC(=O)[C@H](C)[C@H]21, the “activity change, negative = cytotoxicity” value was -11.2% [at 38.5 µM].
For CC(C)(CNC(=O)c1cccc(-c2noc(C(F)(F)F)n2)c1)c1coc(-c2ccccc2)n1, the “activity change, negative = cytotoxicity” value was 2.43%.
With NS(=O)(=O)c1ccc(N2N=C(c3ccccc3)CC2c2ccccc2)cc1 (centres undefined) the “activity change, negative = cytotoxicity” value was 8.49%.
With O=C(O)C1=CO[C@@H](O[C@@H]2O[C@H](CO)[C@@H](O)[C@H](O)[C@H]2O)[C@@H]2C(CO)=CC[C@H]12 the “activity change, negative = cytotoxicity” value was -0.822% [at 38.5 µM].
For COC(=O)c1ccnc(-c2cc(C(=O)Nc3ccc(C4(N)CC4)cc3)ccn2)c1, the “activity change, negative = cytotoxicity” value was 1.42%.
With CNCCN1CCC(c2cc(CN(C)C(=O)c3cccc(Oc4ccccc4)c3)ccn2)CC1 the “activity change, negative = cytotoxicity” value was 4.73% [at 25.3 µM].
Cc1c(F)ccc(C(=O)Nc2cc([N+](=O)[O-])ccc2N2CCN(C)CC2)c1Cl was tested, and the “activity change, negative = cytotoxicity” value was -0.521%.
For CCNC(=O)c1noc(-c2cc(Cl)c(O)cc2O)c1-c1ccc(OC)cc1, the Potency was 501 nM (active).
In the case of C[C@@H](O[C@H]1OCCN(Cc2nn(P(=O)(O)O)c(=O)[nH]2)[C@H]1c1ccc(F)cc1)c1cc(C(F)(F)F)cc(C(F)(F)F)c1, the “activity change, negative = cytotoxicity” value is reported as 1.95% [at 25.3 µM].
With Cc1[nH]c2ccccc2c1CCNC(=O)c1cccs1 the “activity change, negative = cytotoxicity” value was -3.86%.
CCC(C)/C=C(C)/C=C/C1=CC2=CC(=O)C3(C)OC(C)(O)C(C(=O)OC)C3C2=CO1 (centres undefined) was tested, and the “activity change, negative = cytotoxicity” value was 4.6% [at 25.3 µM].
In the case of C=C(C(=O)OC)[C@@H]1CC=C2C=CC(=O)[C@H](C)[C@@]2(C)C1, the “activity change, negative = cytotoxicity” value is reported as -0.617%.
NS(=O)(=O)c1ccc(NC(=O)Nc2ccc(F)cc2)cc1 was tested, and the “activity change, negative = cytotoxicity” value was 7.6%.
For Cc1ccc(CNc2ncnc3ccc(-c4ccc(CO)o4)cc23)o1, the “activity change, negative = cytotoxicity” value was 8.78%.
For Cc1ccc(-c2c(C(=O)CCl)n(CCCO)c3ncnc(N)c23)cc1, the “activity change, negative = cytotoxicity” value was -0.595%.
In the case of CNC(=O)COC(=O)N1CCC(CCc2ccc(Cl)cc2)CC1, the “activity change, negative = cytotoxicity” value is reported as -4.9%.
With Cn1ncnc1[C@@H]1c2n[nH]c(=O)c3cc(F)cc(c23)N[C@H]1c1ccc(F)cc1 the “activity change, negative = cytotoxicity” value was 0.251%.
C=C[C@H](/C=C\c1ccc(O)cc1)c1ccc(O)cc1 was tested, and the “activity change, negative = cytotoxicity” value was -10.7%.
For Cc1c(C(=O)Nc2ccc(N3CCC(N4CCOCC4)CC3)c(C#N)c2)cnn1-c1ccc(Cl)cc1, the “activity change, negative = cytotoxicity” value was -24.5%.
For CC(=O)O[C@@H]1C[C@@]23C[C@@]24CC[C@H](O[C@@H]2OC[C@H](O)[C@H](O)[C@H]2O)C(C)(C)[C@@H]4CC[C@H]3[C@]2(C)[C@@H](O)C34O[C@H](C[C@@H](C)[C@@H]3[C@@]12C)[C@@H](C(C)(C)O)O4, the “activity change, negative = cytotoxicity” value was 16.7%.
